# Marburg entry inh = blocks Marburg virus binding to or entry into cells | Potency, µM (doses to about 37.8 µM), for the others: at the highest dose activity change, negative = inhibition, actives largely listed as inhibitors | AID 540276 | Marburg virus pseudotyped entry inhibition, cell reporter | 300,000 tested, 1.8% active; calls by dose curve; tested in HEK293 cells; also: potency is read from the fitted curve at half-maximal effect
# Vaccinia Venus = vaccinia inhibition (Venus reporter); Vaccinia virus Venus reporter expression, fluorescence; Potency, µM (series often up to 36.5 µM), for the others: top-dose activity change, negative = inhibition, actives largely listed as inhibitors; 330,000 tested, 0.46% active; calls by dose curve; tested in A549 cells; also: potency is read from the fitted curve at half-maximal effect; nearly all actives have a fitted effect of over 30% in size
# HCMV antiviral = blocks human cytomegalovirus replication | 410,000 tested, 4.5% active | AID 1259415 | activity change, negative = inhibition, % at 57.5 µM | HFF cells, HCMV-luciferase reporter, 72 h; active compounds read low; in the data active = activity change below about -60%; inconclusive = no clear call, values can overlap the other calls; inactive = above about -39%
#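 Luciferase read-out from HCMV-luciferase-infected HFFs (MOI 1 PFU/cell) 72 h post infection at 37C; compounds added after 16 h cell attachment; activity normalized between buffer-only basal and Salinomycin (10uM) inhibitor controls.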
# VACV mCherry inh = inhibitors of vaccinia virus infection (mCherry reporter signal); Vaccinia virus mCherry reporter infection, fluorescence; Potency, µM (doses to about 36.5 µM), for the others: top-dose activity change, negative = inhibition, hits mostly inhibitors; 310,000 tested, 0.63% active; calls by dose curve; tested in A549 cells; also: potency is read from the fitted curve at half-maximal effect; nearly all actives have a fitted effect of over 35% in size
# FMDV antiviral = blocks foot and mouth disease virus; 410,000 tested, 1.2% active; FMDV antiviral cell-based qHTS; Potency, µM (series often up to 57.9 µM), for the others: at the top dose activity change, negative = inhibition, most hits filed as inhibitors; calls by dose curve; tested in HEK293T cells; also: read-out not given here; potency is read from the fitted curve at half-maximal effect; nearly all actives have a fitted effect of over 45% in size
# Lassa entry inh = inhibitors of Lassa virus binding or cell entry; Lassa virus pseudotype entry inhibition, cell reporter; AID 540256; Potency, µM (highest dose often 37.9 µM), without a hit: at the highest dose activity change, negative = inhibition, hits mostly inhibitors; 300,000 tested, 1.2% active; calls by dose curve; tested in HEK293 cells; also: potency is read from the fitted curve at half-maximal effect; nearly all actives have a fitted effect of over 50% in size
# Active calls of the source: *; i = inactive; ? = inconclusive; · = not tested or not shown; [ ] = another dose, or the depositor's remark. Sampled rows, rich in hits. Any-hit rate of the full collection: about 6.5%. % is scaled to controls: 0 for no effect and ±100 for the full control effect.
SMILES,Marburg entry inh,Vaccinia Venus,HCMV antiviral,VACV mCherry inh,FMDV antiviral,Lassa entry inh
CCN1CCc2nc3sc(C(=O)Nc4cccc(Cl)c4C)c(N)c3cc2C1,?,-26%,?,?,14µM*,4%[46.1 µM]
COC(=O)C1C2CC(C(Br)C2Br)C1C(=O)O (centres undefined),10%[46.1 µM],5%,-33,-15%,-15%,-3%[46.1 µM]
Cc1c(C(=O)N2CCN(C(C)C)CC2)sc2ncnc(NCc3ccco3)c12,·,-24%,·,-26%,-3%,·
CCOC(=O)c1cc(-c2ccccc2)n(CCC(=O)NCc2ccccc2Cl)c1C,·,-8%,39,-8%,0%,-30%[46.1 µM]
Cn1nc(C(=O)OCc2ccc(F)cc2)c2ccccc2c1=O,-24%[46.1 µM],-19%,-23,i,0%,9%
CC(Nc1ccc2c(c1)OCCO2)C(=O)N1c2ccccc2CC1C (centres undefined),-2%[46.1 µM],-14%,-39,-20%,-27%,8.9µM*
Cc1ccc(CN2CCN(C(=O)C3CCCO3)CC2)cc1 (centres undefined),6%,2%,4,i,13%,-3%
O=C1/C(=C\c2cccs2)N=C(c2cccs2)N1Nc1ccccc1,-6%,-15%,-78*,-4%,·,-4%
O=C(Nc1ccc(OC(F)(F)F)cc1)Nc1cccc([N+](=O)[O-])c1,?,10µM*,-104*,10µM*,-4%,?
O=C(NCc1ccccc1)N1CCOCC1,·,·,0,·,-5%,·
CCOc1ccc(N(CC(=O)Nc2ccc(OC)cc2)C2=NC3CS(=O)(=O)CC3S2)cc1 (centres undefined),·,-27%,-5,-19%,?,·
Cc1ccc(Cn2nnc3c(=O)[nH]c(C4CCN(C(=O)c5cccs5)CC4)nc32)cc1,?,·,·,·,-20%,2.9µM*
CC(=O)Nc1ccc(S(=O)(=O)NCc2ccccn2)cc1,?,-11%,-17,-1%,-17%,22%
CCN(CC)CCNC(=O)Cn1nc(Cc2cccnc2)c2ccccc2c1=O,·,-8%,5,i,-7%,·
O=C(CCS(=O)(=O)c1nc(-c2ccc3c(c2)OCO3)cc(C(F)(F)F)n1)Nc1ccc(Br)cc1,?,-12%,-99*,i,?,3%[46.1 µM]
Cc1cccc(N2CCN(C(=O)c3ccc(CNc4c(N5CCC(C)CC5)c(=O)c4=O)cc3)CC2C)c1 (centres undefined),·,?,-60*,-12%,?,·
C/C(=N\NC(=O)c1cc2ccccc2cc1O)c1ccc2c(c1)OCO2,6%,-5%,13,i,-28%,6%
O=C(CN1CCOCC1)NN1CC(=O)N(c2ccc(Cl)cc2)CC1=O,14%[46.1 µM],-12%,54,i,-4%,10%
O=C(N/N=C/c1ccc2cccc(OCc3ccccc3)c2n1)c1ccc(Br)cc1,16µM*,?,-23,-15%,?,?
COc1ccc(/C=N/NC(=O)c2cccnc2)cc1COc1ccc([N+](=O)[O-])cc1,?,-27%,?,-19%,28µM*,?
CN1C(=S)N(c2cccnc2)C(=O)/C1=C\c1ccc(N(C)C)cc1,?,25%,-64*,?,?,9%[46.1 µM]
Cc1ccc(S(=O)(=O)N(C)C[C@@H]2OCc3cnnn3CCCC(=O)N([C@@H](C)CO)C[C@H]2C)cc1,·,-14%,-10,-17%,-12%,·
COC(=O)c1ccccc1NC(=O)CSc1nncn1C,3%[46.1 µM],-6%,33,-3%,-11%,12%[46.1 µM]
CCn1ccnc1CN(C)Cc1cn(C)nc1-c1ccccc1F,-17%[46.1 µM],-8%,?,-10%,-16%,1%[46.1 µM]
C=CCN1C(=O)/C(=C/c2cc(C)n(-c3cccnc3)c2C)C(=O)NC1=S,32%,13%,-14,-9%,35µM*,1%
SMILES,Marburg entry inh,Vaccinia Venus,HCMV antiviral,VACV mCherry inh,FMDV antiviral,Lassa entry inh
O=C(Nc1ccc(Cc2ccncc2)cc1)c1ccc(S(=O)(=O)N2CCOCC2)cc1,?,?,-73*,?,18µM*,?
COc1ccc(C)cc1NC(=O)CSc1nnc(COc2ccccc2)n1Cc1ccco1,?,·,43,·,-36%,-6%
CCC(C)c1ccc(S(=O)(=O)N2CCN(CC(O)COCC3CCCO3)CC2)cc1 (centres undefined),15%,-12%,-27,-20%,-15%,14%
CCCOc1ccc(NC(=O)CC2C(=O)Nc3ccccc3N2CC(=O)N2CCCC2)cc1 (centres undefined),·,·,-60*,·,-11%,·
CNS(=O)(=O)c1ccc(NC(=O)Nc2cccc(F)c2)cc1,-12%,-6%,-101*,-3%,-1%,-1%[46.1 µM]
c1ccc2c(c1)OCC(c1csc3ncnc(N4CCOCC4)c13)O2 (centres undefined),5%,-18%,-60*,i,·,20%
CCOC(=O)N/N=C/c1cn(CCCOc2ccccc2)c2ccccc12,?,-13%,51,-24%,-23%,?
CC1(c2nc3ccccc3[nH]2)c2ccccc2C(=O)N1Cc1ccccn1 (centres undefined),·,-1%,9,1%,-19%,·
O=C(NNS(=O)(=O)c1ccc(F)cc1)c1cnn(-c2ccccc2)c1C(F)(F)F,·,·,5,·,4%,·
Cc1cc2ncn(/N=C/c3ccc([N+](=O)[O-])o3)c2cc1C,?,16µM*,-62*,28µM*,·,-11%
COc1c(F)c(F)c(C(=O)Nc2ccc(NC(=O)Cc3ccccc3)cc2)c(F)c1F,·,·,-21,·,-13%,·
N/C(CCN1CCCCC1)=N\O,-5%,·,·,·,·,·
CCc1noc(C)c1C(=O)OCC(=O)NCc1ccc(Cl)cc1,-5%[46.1 µM],-14%,25,i,9%,30%[46.1 µM]
O=C(NCc1nnc2n1CCN(C(=O)/C=C/c1ccccc1)CC2)c1cccc(F)c1,·,-4%,·,-12%,5%,·
O=C(COC(=O)c1cc([N+](=O)[O-])ccc1N1CCOCC1)Nc1cccc(F)c1,·,·,-4,·,40µM*,·
CC(C)CN=Cc1c(O)c([N+](=O)[O-])cc2oc3c(c12)CCCC3,?,-17%,12,i,32µM*,-16%
Cc1cnc([N+](=O)[O-])n1CCOC(=O)NC(=O)c1ccccc1Cl,11%[46.1 µM],-4%,-66*,-10%,6%,·
CCOC(=O)C1(CCc2ccccc2)CCN(Cc2ccc(O)cc2)CC1,·,·,-3,·,?,·
NS(=O)(=O)c1ccc(CCNC(=O)c2cc(-c3ccc(Br)cc3)nc3ccccc23)cc1,·,?,-88*,-1%,12%,·
O=C(O)c1nn(CCOc2c(Cl)cccc2Cl)c(=O)c2ccccc12,?,9%,-75*,11µM*,-3%,?
CCN1C(=O)[C@@H]2Cc3c([nH]c4ccccc34)C(c3ccc(OC)cc3)N2C1=S (some centres undefined),·,·,·,·,2%,·
COc1ccccc1NC(=O)C1CCN(S(C)(=O)=O)CC1,·,·,7,·,-16%,·
COc1ccc(NC(=O)c2cc(C)nc3c2c(C)nn3-c2cccc(Cl)c2C)c(OC)c1,·,-23%,-7,-16%,-11%,?
